# In the supplement of paper PMC10338343:
# ± gives the standard deviation.
# Test system: MILI (PIWIL2) piRISC loaded with L1MC piRNA (26 nt)
# Experiment: pre-steady-state target cleavage rate (min^-1); guide: L1MC piRNA 5'p-UAACUAAAUACUAUGCAAGCUGUAGG; MIWI and MILI are mouse PIWI proteins and EfPiwi is from a freshwater sponge; tags in brackets are library labels; higher = faster piRNA-guided slicing of the target
# Details: auxiliary factor: 500 nM mouse GTSF1
# How it was run: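 With or without 500 nM GTSF1 partner protein, 1 nM active affinity-purified piRISC carrying one synthetic guide was mixed with 0.1 nM transcribed, DNA-blocked target RNA library in HEPES–potassium acetate buffer at 33 °C for 0–8 or 0–960 min. Uncleaved targets were sequenced and normalised to depth and to weakly complementary targets, three trials were pooled, and k3 was capped at 0.0001 min^-1. The pre-steady-state cleavage rate came from a burst-and-steady-state fit.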
row,Sequence,pre-steady-state target cleavage rate
1,UCCUGGAACAGCUUGCUUAGUAUUUACAAA,0.105 ± 0.026
2,UCCUGCUACAGCUUGCAUAGAAUUUACUUA,0.107 ± 0.031
3,UCCUGGAUGACCUUGCAUAGUAAUUAGUUA,0.131 ± 0.027
4,UCCUGGUACAGCAAGCAUAGUAUUUAGAAA,0.104 ± 0.031
5,UCCUGGAUGUCCAUGCAUAGAAUUUAGUUA,0.0111 ± 0.0048
6,UCCUGGUACAGCUUGCAUAGUAUUAAGAAA,0.0213 ± 0.0097
7,UCCUGGAUGUGCUUCGAUAGUAUUUAGUAA,0.0404 ± 0.011
8,UCCUGCUACAGCUUGCAUACUAUUUACAAA,0.0741 ± 0.024
9,UCCUGGUACAGCUUGCUUAGUAUUUUCAAA,0.0244 ± 0.0078
10,UCCUGCUACAGCAACCAUAGUAUUUAGAAA,0.102 ± 0.03
11,UCCUCGUACAGCUUGCAUAGUAUUUACUUA,0.0971 ± 0.015
12,UCCUGGAUGUCGAUGCAUAGAAUUUAGUUA,0.0057 ± 0.0026
13,UCCUGGUACACGUUGCAUAGUAUUUAGUAA,0.166 ± 0.038
14,UCCUGGAUGUGCUUGCAUAGUAUUUAGUGA,0.11 ± 0.017
15,UCCUGGAUGAGCUUGCAUAGUUUUUAGUAA,0.0181 ± 0.0068
16,UCCUGGAUGUCGUUGCAUAGUUUUUAGUAA,0.00481 ± 0.004

row,Sequence,pre-steady-state target cleavage rate
1,UCCUGGAUGUGCUUGCAAUAGUAUUUAGUUA,0.00398 ± 0.0037
2,UCCUGGAUGUCGAACGUAUCUAUUUCAGUUA,< 0.0001
3,UCCUGGAUGUCGUUGCAUAGUAAUUAGUAA,0.0579 ± 0.013
4,UCCUGGAUGUCGAACCAUAGUUUUUUGUUA,< 0.0001
5,UCCUCCUACAGCUUGCAUAUGUAUUUAGUUA,0.0106 ± 0.0057
6,UCCUGGAUCAGCUUGCAUAGUAUAAUGUUA,0.116 ± 0.013
7,UCCUGGUACAGCAUGCAUAGUAUUUACAAA,0.127 ± 0.033
8,UCCUGGAUGUCGAAGCAUAGUAUAUAGUAA,0.012 ± 0.0042
9,UCCUGGAUCAGCUUGCAUAGUUUUUACAAA,0.012 ± 0.0052
10,UCCUCCUACAGCUUCGAUAGUAUUUACAAA,0.0556 ± 0.016
11,UCCUGGUACAGCUUGCAUAGAUUUUACAAA,0.00751 ± 0.0049
12,UCCUGGAUGUCCUUGCAUAGUAUUAUGUUA,0.00972 ± 0.0046
13,UCCUGGUUCAGCUUGCAUAGUAUUUUCAAA,0.0427 ± 0.016
14,UCCUCCUACAGCUUGCAUAGUAUUGAGUUA,0.133 ± 0.026
15,UCCUGGAUCAGCUUGCAUAGUAAUUACAAA,0.145 ± 0.04

# Same assay, conditions: auxiliary factor: none (no GTSF1)
row,Sequence,pre-steady-state target cleavage rate
1,UCCUGGAUGUCGAACGUUAGUAUUUAGUAA,< 0.0001
2,UCCUGGAUGUCGAAGCUUAGUAUUUUGUUA,< 0.0001
3,UCCUGGAUGUCGAACCAUAGUCAUUUAGUUA,< 0.0001
4,UCCUGGUACAGCUUGCAUACAAUUUAGUUA,0.00451 ± 0.0027
5,UCCUGGAUGUCGAACCAUACGUAUUUAGUUA,< 0.0001
6,UCCUGGAUGUCGAACCAUAGUAAUUUGUUA,< 0.0001
7,UCCUGGAUGUCGAACCAUUGUAAUUAGUUA,< 0.0001
8,UCCUGGAUGUCGAACGUAAGUAUUAUAGUUA,< 0.0001
